Experimental data taken from PubChem BioAssay AID1159580 (chemical genetic matrix, 2015).
The campaign covered roughly 5,500 compounds. About 2,000 (36%) were called active. Another 18% or so got no clear call; they are omitted. Cut-off read from the data, not from the text of the source: active = normalized growth mostly below about 0.91 (no sharp cut-off); inconclusive = no clear call, values can overlap the other calls; inactive = mostly above about 0.92. Some of the results follow.

Assay: chemical genetic growth profiling, strain panel (AID 1159580);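 note: tested at 20 µM; growth read once vehicle control cultures reached saturation at 30 °C; 1 = growth at the plate median or of vehicle wells; lower values mean less growth of the strain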
Settings: growth OD

Measured: normalized growth

Nc1ncnc2c1ncn2[C@@H]1O[C@H](CO)[C@@H](O)[C@H]1O
inactive: S. cerevisiae deletion strains, locus YJR066W, strain TOR1, stronger effect = lower value 0.966 | S. cerevisiae deletion strains, locus YJR075W, strain HOC1, stronger effect = lower value 0.99 | S. cerevisiae deletion strains, locus YKL009W, strain mrt4, stronger effect = lower value 0.961 | S. cerevisiae deletion strains, locus YKL068W, stronger effect = lower value 0.983 | S. cerevisiae deletion strains, locus YKL085W, strain MDH1 (second series), stronger effect = lower value 0.965 | S. cerevisiae deletion strains, locus YKL085W, strain MDH1, stronger effect = lower value 0.965 | S. cerevisiae deletion strains, locus YKL160W, strain elf1, stronger effect = lower value 0.955 | S. cerevisiae deletion strains, locus YKR001C, strain vps1, stronger effect = lower value 0.997 | S. cerevisiae deletion strains, locus YKR026C, strain gcn3, stronger effect = lower value 0.987 | S. cerevisiae deletion strains, locus YKR091W, strain srl3, stronger effect = lower value 0.994 | S. cerevisiae deletion strains, locus YLL001W, strain dnm1, stronger effect = lower value 0.922 | S. cerevisiae deletion strains, locus YLL026W, stronger effect = lower value 0.99 | S. cerevisiae deletion strains, locus YLL041C, strain sdh2, stronger effect = lower value 0.99 | S. cerevisiae deletion strains, locus YLR027C, strain aat2, stronger effect = lower value 0.994 | S. cerevisiae deletion strains, locus YLR039C, strain RIC1, stronger effect = lower value 0.95 | S. cerevisiae deletion strains, locus YLR058C, strain SHM2, stronger effect = lower value 0.971 | S. cerevisiae deletion strains, locus YLR102C, strain apc9, stronger effect = lower value 0.978 | S. cerevisiae deletion strains, locus YLR113W, strain HOG1, stronger effect = lower value 1.01 | S. cerevisiae deletion strains, locus YLR221C, strain rsa3, stronger effect = lower value 0.95 | S. cerevisiae deletion strains, locus YLR258W, strain gsy2, stronger effect = lower value 0.975 | S. cerevisiae deletion strains, locus YLR262C, strain YPT6 (second series), stronger effect = lower value 0.974 | S. cerevisiae deletion strains, locus YLR262C, strain YPT6, stronger effect = lower value 0.913 | S. cerevisiae deletion strains, locus YLR268W, strain sec22, stronger effect = lower value 1 | S. cerevisiae deletion strains, locus YLR320W, strain mms22, stronger effect = lower value 0.939 | S. cerevisiae deletion strains, locus YLR330W, strain CHS5, stronger effect = lower value 0.993 | S. cerevisiae deletion strains, locus YLR342W, strain FKS1 (second series), stronger effect = lower value 1.03 | S. cerevisiae deletion strains, locus YLR342W, strain FKS1, stronger effect = lower value 0.993 | S. cerevisiae deletion strains, locus YLR357W, strain rsc2, stronger effect = lower value 0.983 | S. cerevisiae deletion strains, locus YLR370C, strain arc18, stronger effect = lower value 0.967 | S. cerevisiae deletion strains, locus YLR371W, strain rom2, stronger effect = lower value 0.978 | S. cerevisiae deletion strains, locus YLR384C, strain iki3, stronger effect = lower value 0.982 | S. cerevisiae deletion strains, locus YLR418C, strain cdc73, stronger effect = lower value 0.945 | S. cerevisiae deletion strains, locus YML016C, strain PPZ1, stronger effect = lower value 0.987 | S. cerevisiae deletion strains, locus YML032C, strain rad52, stronger effect = lower value 0.949 | S. cerevisiae deletion strains, locus YML120C, strain ndi1, stronger effect = lower value 0.952 | S. cerevisiae deletion strains, locus YML124C, strain tub3, stronger effect = lower value 0.988 | S. cerevisiae deletion strains, locus YMR058W, strain fet3, stronger effect = lower value 0.995 | S. cerevisiae deletion strains, locus YMR078C, strain ctf18, stronger effect = lower value 0.972 | S. cerevisiae deletion strains, locus YMR125W, strain sto1, stronger effect = lower value 0.982 | S. cerevisiae deletion strains, locus YMR129W, stronger effect = lower value 0.995 | S. cerevisiae deletion strains, locus YMR205C, strain PFK2, stronger effect = lower value 0.944 | S. cerevisiae deletion strains, locus YMR223W, strain ubp8, stronger effect = lower value 0.956 | S. cerevisiae deletion strains, locus YMR231W, strain pep5, stronger effect = lower value 0.992 | S. cerevisiae deletion strains, locus YMR263W, strain SAP30, stronger effect = lower value 0.982 | S. cerevisiae deletion strains, locus YMR307W, strain GAS1, stronger effect = lower value 0.98 | S. cerevisiae deletion strains, locus YNL067W, strain RPL9B, stronger effect = lower value 0.967 | S. cerevisiae deletion strains, locus YNL071W, strain lat1, stronger effect = lower value 1 | S. cerevisiae deletion strains, locus YNL153C, strain GIM3, stronger effect = lower value 0.98 | S. cerevisiae deletion strains, locus YNL183C, strain NPR1, stronger effect = lower value 0.975 | S. cerevisiae deletion strains, locus YNL209W, strain ssb2, stronger effect = lower value 0.988 | S. cerevisiae deletion strains, locus YNL233W, strain BNI4, stronger effect = lower value 0.991 | S. cerevisiae deletion strains, locus YNL248C, strain rpa49, stronger effect = lower value 1.01 | S. cerevisiae deletion strains, locus YNL250W, strain rad50, stronger effect = lower value 0.978 | S. cerevisiae deletion strains, locus YNL271C, strain bni1, stronger effect = lower value 0.979 | S. cerevisiae deletion strains, locus YNL298W, strain CLA4, stronger effect = lower value 0.963 | S. cerevisiae deletion strains, locus YNL307C, strain MCK1, stronger effect = lower value 0.978 | S. cerevisiae deletion strains, locus YNL322C, strain KRE1 (second series), stronger effect = lower value 0.978 | S. cerevisiae deletion strains, locus YNR049C, strain mso1, stronger effect = lower value 0.982 | S. cerevisiae deletion strains, locus YNR052C, strain pop2, stronger effect = lower value 0.977 | S. cerevisiae deletion strains, locus YOL006C, strain TOP1, stronger effect = lower value 1.02 | S. cerevisiae deletion strains, locus YOL012C, strain htz1 0.737 | S. cerevisiae deletion strains, locus YOL147C, strain pex11, stronger effect = lower value 0.987 | S. cerevisiae deletion strains, locus YOR001W, strain rrp6, stronger effect = lower value 1.02 | S. cerevisiae deletion strains, locus YOR061W, strain CKA2, stronger effect = lower value 0.96 | S. cerevisiae deletion strains, locus YOR069W, strain VPS5, stronger effect = lower value 0.99 | S. cerevisiae deletion strains, locus YOR070C, strain gyp1, stronger effect = lower value 0.987 | S. cerevisiae deletion strains, locus YOR080W, strain dia2, stronger effect = lower value 0.995 | S. cerevisiae deletion strains, locus YOR083W, strain WHI5, stronger effect = lower value 0.96 | S. cerevisiae deletion strains, locus YOR106W, strain vam3, stronger effect = lower value 0.971 | S. cerevisiae deletion strains, locus YOR136W, strain idh2, stronger effect = lower value 0.982 | S. cerevisiae deletion strains, locus YOR144C, strain elg1, stronger effect = lower value 0.978 | S. cerevisiae deletion strains, locus YOR184W, strain ser1, stronger effect = lower value 0.967 | S. cerevisiae deletion strains, locus YOR231W, strain MKK1, stronger effect = lower value 1.03 | S. cerevisiae deletion strains, locus YOR265W, strain rbl2, stronger effect = lower value 0.983 | S. cerevisiae deletion strains, locus YOR270C, strain vph1, stronger effect = lower value 0.966 | S. cerevisiae deletion strains, locus YOR290C, strain snf2, stronger effect = lower value 0.955 | S. cerevisiae deletion strains, locus YOR316C, strain cot1, stronger effect = lower value 0.978 | S. cerevisiae deletion strains, locus YPL051W, strain arl3, stronger effect = lower value 0.988 | S. cerevisiae deletion strains, locus YPL078C, strain atp4, stronger effect = lower value 0.969 | S. cerevisiae deletion strains, locus YPL106C, strain sse1, stronger effect = lower value 0.955 | S. cerevisiae deletion strains, locus YPL240C, strain hsp82, stronger effect = lower value 0.998 | S. cerevisiae deletion strains, locus YPL241C, strain CIN2, stronger effect = lower value 0.99 | S. cerevisiae deletion strains, locus YPL256C, strain CLN2, stronger effect = lower value 0.982 | S. cerevisiae deletion strains, locus YPR119W, strain clb2, stronger effect = lower value 0.984 | S. cerevisiae deletion strains, locus YPR141C, strain kar3, stronger effect = lower value 0.972 | S. cerevisiae deletion strains, locus YPR163C, strain tif3, stronger effect = lower value 0.969 | S. cerevisiae deletion strains, locus YPR167C, strain met16, stronger effect = lower value 0.963 | S. cerevisiae deletion strains, strain wtn01, stronger effect = lower value 1.02 | S. cerevisiae strains, strain wild type, stronger effect = lower value 0.989
